Compounds without any hit were thinned out: in the full panel of roughly 83,000, 20% have a hit.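 Assay: single dose, 48 h. Readout: percent growth (0 = no net growth; negative = cell death). Active: <10.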 Calls of active or inactive are those of the source.
Assays:
Assay in all cases: NCI-60 one-dose screen, 48 h (100 = growth as untreated, 0 = no growth, -100 = all killed)
Conditions in all cases: 10 µM unless noted
NCI-H23 lung = tested on: NCI-H23 lung
NCI-H226 lung = tested on: NCI-H226 lung
NCI-H322M lung = tested on: NCI-H322M lung
HOP-62 NSCLC = tested on: HOP-62 NSCLC
NCI-H460 lung = tested on: NCI-H460 lung
HOP-92 NSCLC = tested on: HOP-92 NSCLC
NCI-H522 lung = tested on: NCI-H522 lung
A549/ATCC NSCLC = tested on: A549/ATCC NSCLC
786-0 renal = tested on: 786-0 renal
COLO 205 colon = tested on: COLO 205 colon
DU-145 prostate = tested on: DU-145 prostate
K-562 leukemia = tested on: K-562 leukemia
MALME-3M melanoma = tested on: MALME-3M melanoma
MDA-MB-231 breast = tested on: MDA-MB-231 breast
RXF 393 renal = tested on: RXF 393 renal
SF-268 CNS = tested on: SF-268 CNS
SF-295 CNS = tested on: SF-295 CNS
SF-539 CNS = tested on: SF-539 CNS
UACC-257 melanoma = tested on: UACC-257 melanoma
M14 melanoma = tested on: M14 melanoma

Measured: growth

Cc1cc2c(cc1Cl)C(=O)/C(=C/c1ccc(F)cc1)O2
inactive: NCI-H23 lung 85.8% | NCI-H226 lung 84.3% | NCI-H322M lung 99.6% | HOP-62 NSCLC 93.7% | NCI-H460 lung 105% | HOP-92 NSCLC 93.4% | NCI-H522 lung 65.8% | A549/ATCC NSCLC 103% | 786-0 renal 89.8% | COLO 205 colon 119% | DU-145 prostate 118% | K-562 leukemia 77.6% | MALME-3M melanoma 100% | MDA-MB-231 breast 90.1% | RXF 393 renal 95.7% | SF-268 CNS 117% | SF-295 CNS 98.9% | SF-539 CNS 85.9% | UACC-257 melanoma 106%

Cc1ccc([C@H]2C(C(=O)c3ccc(Cl)cc3)C3(N[C@@H]2c2ccccc2)C(=O)Nc2ccc(Br)cc23)cc1 (some centres undefined)
inactive: NCI-H23 lung 61.4% | NCI-H226 lung 66.7% | NCI-H322M lung 69.1% | HOP-62 NSCLC 69.9% | NCI-H460 lung 55.6% | HOP-92 NSCLC 21.9% | NCI-H522 lung 46.5% | A549/ATCC NSCLC 38.4% | 786-0 renal 45.8% | COLO 205 colon 49.3% | DU-145 prostate 82.5% | K-562 leukemia 26.6% | MALME-3M melanoma 92.2% | MDA-MB-231 breast 49.7% | RXF 393 renal 33.6% | SF-268 CNS 100% | SF-295 CNS 52.4% | SF-539 CNS 79.7% | UACC-257 melanoma 71.6% | M14 melanoma 44.3%

O=C1c2c(c3c4cc(F)ccc4oc3c3[nH]c4ccc(Br)cc4c23)C(=O)N1O
active: NCI-H23 lung 7.64% | NCI-H460 lung 5.53% | HOP-92 NSCLC -39.4% | NCI-H522 lung -18% | MALME-3M melanoma 7.44% | SF-268 CNS 2.64% | SF-539 CNS -10.9%
inactive: NCI-H226 lung 61.8% | NCI-H322M lung 79.4% | HOP-62 NSCLC 19.4% | A549/ATCC NSCLC 69.2% | 786-0 renal 15.5% | COLO 205 colon 67.9% | DU-145 prostate 24.6% | K-562 leukemia 40.3% | MDA-MB-231 breast 66.4% | RXF 393 renal 29.2% | SF-295 CNS 20% | UACC-257 melanoma 88.5% | M14 melanoma 14.3%

CN(C)c1ccnc(CNCCSC2(c3ccc(C(F)(F)F)cc3)c3ccccc3C=Cc3ccccc32)c1
active: NCI-H23 lung -39.1% | NCI-H460 lung -89.4% | HOP-92 NSCLC -10.1% | NCI-H522 lung -64.9% | A549/ATCC NSCLC 2.72% | 786-0 renal -22.4% | COLO 205 colon -82.3% | DU-145 prostate 3.69% | K-562 leukemia -11.1% | MALME-3M melanoma -89.7% | MDA-MB-231 breast -48% | RXF 393 renal -26.7% | SF-268 CNS 7.1% | SF-295 CNS -90.6% | SF-539 CNS -96.8% | UACC-257 melanoma -20.6% | M14 melanoma -74.7%
inactive: NCI-H226 lung 25.9% | NCI-H322M lung 42.9% | HOP-62 NSCLC 17.2%

O=C(N=Nc1c(O)[nH]c2ccc(Cl)cc12)c1ccc2nc(-c3ccccc3)[nH]c2c1
active: NCI-H522 lung 8.85% | MALME-3M melanoma 8.71% | MDA-MB-231 breast -33.1%
inactive: NCI-H23 lung 29.9% | NCI-H226 lung 91.1% | NCI-H322M lung 15.8% | HOP-62 NSCLC 81.3% | NCI-H460 lung 26.3% | HOP-92 NSCLC 77% | A549/ATCC NSCLC 94.3% | 786-0 renal 47.4% | COLO 205 colon 62% | DU-145 prostate 10.9% | K-562 leukemia 29.3% | RXF 393 renal 59.1% | SF-268 CNS 21.8% | SF-295 CNS 63.6% | SF-539 CNS 34% | UACC-257 melanoma 109% | M14 melanoma 68.6%

COc1cc2oc(-c3cccc(C(=O)Nc4ccc(Cl)cc4)c3)cc(=O)c2c(OCCNC(=O)[C@H](CCC(=O)OC(C)(C)C)NC(=O)OC(C)(C)C)c1OC
inactive: NCI-H23 lung 106% | NCI-H226 lung 95.9% | NCI-H322M lung 98.4% | HOP-62 NSCLC 95.3% | NCI-H460 lung 101% | HOP-92 NSCLC 84.2% | NCI-H522 lung 89% | A549/ATCC NSCLC 92.8% | 786-0 renal 93.4% | COLO 205 colon 117% | DU-145 prostate 108% | K-562 leukemia 81.5% | MALME-3M melanoma 106% | MDA-MB-231 breast 85.4% | RXF 393 renal 84.3% | SF-268 CNS 81.8% | SF-295 CNS 94.5% | SF-539 CNS 87.8% | UACC-257 melanoma 107% | M14 melanoma 106%

O=C(c1ccc(OCCN2CCOCC2)cc1)C1[C@H](c2ccc(Cl)cc2)[C@@H](c2ccccc2)NC12C(=O)Nc1ccc(Cl)cc12 (some centres undefined)
inactive: NCI-H23 lung 37.9% | NCI-H226 lung 48.3% | NCI-H322M lung 55.6% | HOP-62 NSCLC 67.7% | NCI-H460 lung 10.1% | NCI-H522 lung 16.3% | A549/ATCC NSCLC 22.9% | 786-0 renal 16.6% | DU-145 prostate 45.8% | MALME-3M melanoma 69.3% | MDA-MB-231 breast 28.7% | SF-268 CNS 43.8% | SF-295 CNS 27.4% | SF-539 CNS 41.5% | UACC-257 melanoma 45.4% | M14 melanoma 23.2%
active: HOP-92 NSCLC -11.8% | COLO 205 colon -20.1% | K-562 leukemia 4.95% | RXF 393 renal 2.65%

From PubChem BioAssay (NCI)
